# PubChem BioAssay
# Calls of active or inactive are those of the source. How the calls were made is not given here.
# Target: Pantothenate synthetase (Mycobacterium tuberculosis (strain ATCC 25618 / H37Rv)) (UniProt P9WIL5)
# Assay: Coupled enzyme confirmation of inhibitors against recombinant Mtb PanC (AID 375);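 further: 0% = full reaction with vehicle and 100% = no enzyme background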
# Conditions: coupled enzyme assay; at 10 µM, hits give high values
# Pantothenate synthetase (Mycobacterium tuberculosis (strain ATCC 25618 / H37Rv)), sequence (P9WIL5 whole entry, looked up): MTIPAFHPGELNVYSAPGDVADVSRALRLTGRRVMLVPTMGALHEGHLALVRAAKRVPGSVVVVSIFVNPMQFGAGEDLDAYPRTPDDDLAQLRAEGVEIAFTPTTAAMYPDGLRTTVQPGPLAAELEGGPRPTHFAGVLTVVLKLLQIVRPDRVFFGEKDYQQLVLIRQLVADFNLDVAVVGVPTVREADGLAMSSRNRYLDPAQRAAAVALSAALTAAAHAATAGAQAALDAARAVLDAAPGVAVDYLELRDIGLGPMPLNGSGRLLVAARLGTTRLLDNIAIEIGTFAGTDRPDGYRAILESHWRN
row,Structure (SMILES),inhibition
1,Cc1ccc(S(=O)(=O)N2CCN(c3nc(C(C)C)c4c(c3C#N)CC(C)(C)OC4)CC2)cc1,0% (inactive)
2,CCOC(=O)C1CCN(C(c2cc3cc(C)cc(C)c3[nH]c2=O)c2nnnn2C2CCCCC2)CC1 (centres undefined),0% (inactive)
3,CCOC(=O)c1cccc(NC(=O)C2CCN(S(=O)(=O)c3cccs3)CC2)c1,0% (inactive)
4,COc1ccc(C2CC(c3ccc(Cl)cc3)Nc3nc(NC(=O)c4ccco4)nn32)cc1 (centres undefined),4% (inactive)
5,Cc1ccc2cc(CN(Cc3ccc(F)cc3)Cc3nnnn3C3CCCC3)c(=O)[nH]c2c1,6% (inactive)
6,CC(=O)C1=C(NC(=O)c2ccccc2F)C[C@@H]2[C@H]1C2(C)C,0% (inactive)
7,C=Cn1c(C(=O)O)cc(CC)c1-c1ccccc1,9% (inactive)
8,COc1ccc(C2=NOC(C(=O)NC3CCCCC3)C2)cc1OC (centres undefined),2% (inactive)
9,CCOc1ccccc1NC(=O)N1CCCC1C(=O)Nc1nnc(CC)s1 (centres undefined),0% (inactive)
10,C=C(CC)C(=O)c1ccc(OCC(=O)O)c(Cl)c1Cl,0% (inactive)
11,Cc1ccc(N2CCN(S(=O)(=O)N(C)C)CC2)c(C)c1,0% (inactive)
12,CS(=O)(=O)C1=C(O)C(=O)N(c2ccccc2)C1c1ccccc1 (centres undefined),5% (inactive)
13,CC(=O)c1c(O)cc(C)n(Nc2nc(C)cc(C)n2)c1=O,0% (inactive)
14,CCOc1ccccc1NC(=O)CN(C)S(=O)(=O)c1cccc2nsnc12,11% (inactive)
15,O=S(=O)(NCCCCCNS(=O)(=O)c1ccccc1)c1ccccc1,6% (inactive)
16,CCC(C)OC(=O)c1[nH]c2c(c1C)C(=O)CC(c1ccc(N(C)C)cc1)C2 (centres undefined),0% (inactive)
17,CCOC(=O)CSc1nc2ccccc2c(=O)n1CCN1CCOCC1,0% (inactive)
18,CCOC(=O)Cc1csc(NC(=O)CSc2nnc(-c3ccncc3)n2Cc2ccco2)n1,0% (inactive)
19,O=c1oc2ccccc2n1CCc1ccccc1,4% (inactive)
20,COCCn1c(SCc2csc(-c3ccccc3)n2)nc2ccccc21,5% (inactive)
21,COc1ccccc1NC(=O)Cc1noc(CSc2cc(C)c3ccccc3n2)n1,0% (inactive)
22,CCn1c(COc2cccc3ccccc23)nnc1SCC(N)=O,9% (inactive)
23,COc1ccc(OC)c2[nH]c(=O)c(CCNC(=O)CC(C)C)cc12,2% (inactive)
24,O=C(NCc1ccc2c(c1)OCO2)C1CCC(CNc2c(N3CCCCC3)c(=O)c2=O)CC1 (centres undefined),0% (inactive)
